We go through 18 compounds from PubChem BioAssay (NCI).

Holding throughout (experiment): NCI-60 one-dose screen, 48 h (100 = growth as untreated, 0 = no growth, -100 = all killed)
The test system of assay [1] is BT-549 breast. The following applies: 10 µM unless noted.
In assay [2] the test system is MDA-MB-435 melanoma. The following applies: 10 µM unless noted.
The test system of assay [3] is SW-620 colon. To be noted: 10 µM unless noted.
The subject of assay [4] is MCF7 breast. The following applies: 10 µM.
For assay [5], the system named is HCT-116 colon. To be noted: 10 µM unless noted.
The subject of assay [6] is HCC-2998 colon. The following applies: 10 µM unless noted.
In assay [7] the test system is KM12 colon. To be noted: 10 µM unless noted.

Structures are written as SMILES. Compounds without any hit were thinned out: in the full panel of roughly 83,000, 20% have a hit.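 48-hour exposure, single concentration, 96-well plates; percent growth endpoint where 0 means no net growth. Active: below 10.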 A number with no mark means an inactive call. Calls of active or inactive are those of the source.

Take `N#C/C(=C\c1c(-c2ccccc2)[nH]c2ccccc12)C(=O)c1ccccc1`: the growth in assay [1] is 61.5%; in assay [2], 10.8%; in assay [3] it was 19.9%; in assay [4], 19.4%; in assay [5], 30.4%; in assay [6], 60.1%. For the same compound, in assay [7], the growth was 28.2%.
For the compound `Cc1cc(OC(=O)c2ccc([N+](=O)[O-])cc2)nc2[nH]c(=O)sc12`, the growth was 111% in assay [1]; 108% in assay [2]; 104% in assay [3]; 90.2% in assay [4]; 105% in assay [5]; 104% in assay [6]. The growth in assay [7] is 102%.
Regarding `Nc1ccn(C2O[C@H](CO)[C@@H](O)[C@H]2O)c(=O)n1` (stereo partly specified), the growth is 111% in assay [1]; 88.8% in assay [2]; 72.7% in assay [3]; 63.1% in assay [4]; 64.4% in assay [5]; 99% in assay [6]. Also, the growth in assay [7] was 72.1%.
For `O=C(Nc1ccsc1C(=O)NC1CCCCC1)c1ccc(F)cc1`, the growth in assay [1] is 113%; in assay [2], 110%; in assay [3], 92.5%; in assay [4] it was 90.6%; in assay [5] it was 76%; in assay [6], 97%. Moreover, the growth in assay [7] is 107%.
As for `Cc1cc2c(c(C)c1Cl)C(=O)/C(=C/c1ccco1)O2`, the growth in assay [1] was 103%; in assay [2], 100%; in assay [3], 108%; in assay [4] it was 24.7%; in assay [5], 98.7%; in assay [6] it was 97.6%. In addition, the growth in assay [7] was 75.9%.
Turning to `O=C(O)CCCN1C(=O)C2C3CCC(C3)C2C1=O` (stereo unspecified), the growth in assay [1] is 107%; in assay [2], 99.7%; in assay [3], 112%; in assay [4] it was 109%; in assay [5], 108%; in assay [6], 106%. Moreover, the growth in assay [7] is 103%.
With `CC(C)Cn1c2c(c(=S)[nH]c1=O)CCC2`, the growth was 108% in assay [1]; 98.9% in assay [2]; 93.6% in assay [3]; 109% in assay [4]; 105% in assay [5]; 123% in assay [6]. Moreover, in assay [7], the growth was 105%.
As for `N#Cc1c(N)nc2c(c1N)C(c1ccc(F)cc1)c1ccc(N)cc1O2` (stereo unspecified), the growth in assay [1] was 93.8%; in assay [2] it was 107%; in assay [3] it was 108%; in assay [4], 98.9%; in assay [5], 101%; in assay [6], 112%. Further, in assay [7], the growth is 91.2%.
Regarding `CCCN1CCN(c2ccc3nc(-c4ccc5nc(-c6cc(OC)ccc6OC)[nH]c5c4)[nH]c3c2)CC1`, the growth was 96.3% in assay [1]; 106% in assay [2]; -70.2% (active) in assay [3]; -63.3% (active) in assay [4]; -57.3% (active) in assay [5]; 113% in assay [6]. The growth in assay [7] is 32.3%.
On to `COc1ccc(C2Nc3nc(OC)n(C)c(=O)c3N=C3c4ccccc4C(=O)C32)cc1` (stereo unspecified), for which the growth in assay [1] was 86.3%; in assay [2], 78.5%; in assay [3], 90%; in assay [4], 74.5%; in assay [5] it was 95.4%; in assay [6] it was 103%. For the same compound, in assay [7], the growth was 75%.
For `CS(=O)(=O)Nc1ccc(C(=O)NC(C(=O)NO)c2ccc(-c3cccc(F)c3)cc2)cc1` (stereo unspecified), the growth is 94.1% in assay [1]; 54.5% in assay [2]; 51.2% in assay [3]; 66.7% in assay [4]; 39.1% in assay [5]; 62.6% in assay [6]. In assay [7], the growth was 58.2%.
Take `O=C(Nc1ccc(N2CCNCC2)cc1)c1[nH]ncc1Nc1cc(Oc2ccccc2)ncn1`: the growth in assay [1] is 17.5%; in assay [2], 35.8%; in assay [3], -65.5% (active); in assay [4], -0.204% (active); in assay [5], -33.6% (active); in assay [6] it was -18.1% (active). Besides, the growth in assay [7] is -78% (active).
Turning to `O=c1[nH]nnc2c1ncn2C1OC(CO)C(O)C1O` (stereo unspecified), the growth in assay [1] is 97.7%; in assay [2], 76.5%; in assay [3], 63.3%; in assay [4], 63.9%; in assay [5], 51.8%; in assay [6], 34.4%. The growth in assay [7] is 60.7%.
On to `COc1cc([C@@H]2NC(=O)NC(C)=C2C(=O)Nc2nc(-c3ccc(Cl)cc3)cs2)ccc1O`, for which the growth in assay [1] is 98.8%; in assay [2] it was 104%; in assay [3], 103%; in assay [4], 103%; in assay [5] it was 99.3%; in assay [6] it was 104%. Besides, in assay [7], the growth was 102%.
Turning to `CCOC(=O)c1sc(-c2ccc(OS(=O)(=O)c3cccs3)c(C=O)c2)nc1C`, the growth in assay [1] was -7.24% (active); in assay [2] it was -15.1% (active); in assay [3], 8.51% (active); in assay [4], -21.7% (active); in assay [5], 2.95% (active); in assay [6], 46.4%. In assay [7], the growth is 0.602% (active).
Regarding `CCOC(=O)c1ccc2[nH]c(-c3ccccc3)cc(=O)c2c1`, the growth is 103% in assay [1]; 107% in assay [2]; 103% in assay [3]; 99.8% in assay [4]; 99.4% in assay [5]; 112% in assay [6]. Also, the growth in assay [7] is 105%.
For `O=C1c2ccc3c4c(ccc(c24)C(=O)N1CCCCO)C(=O)N(CCCCO)C3=O`, the growth was 63.5% in assay [1]; 3.2% (active) in assay [2]; 10.6% in assay [3]; 28.2% in assay [4]; 28.4% in assay [5]; 97.2% in assay [6]. The growth in assay [7] is 95.3%.
Consider `COc1ccc(N(C)c2nc(N)nc3sc4c(c23)CCCC4)cc1`, for which the growth in assay [1] was 24%; in assay [2], -9.59% (active); in assay [3] it was 28.7%; in assay [4], 15.2%; in assay [5], 1.18% (active); in assay [6], 7.08% (active). For the same compound, the growth in assay [7] was 7.2% (active).
